In PubChem BioAssay:
Calls of active or inactive are those of the source. Unless noted, how the calls were made is not given here.

Columns and labels:
[1] = A549 cell viability effects, profiling panel, calcein-AM fluorescence, 48 h, basal (AID 1162); details: higher = more signal; further: test concentration not given here
[2] = adipocyte viability effects, profiling panel, cell-based, 3T3-L1 adipocytes, calcein-AM fluorescence, 48 h, basal (AID 1163); details: 3T3-L1 adipocytes viability, higher = more signal; further: test concentration not given here
[3] = HepG2 cell viability effects, profiling panel, calcein-AM fluorescence, 48 h, basal (AID 1164); details: higher = more signal; further: test concentration not given here
[4] = MM1S cell viability effects, profiling panel, calcein-AM fluorescence, 48 h, basal (AID 1165); details: higher = more signal;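 further: viability of MM1S multiple myeloma cells under basal unstimulated conditions; test concentration not given here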
[5] = basal RPMI8226 viability, no added stimulus, profiling panel, cell-based, calcein-AM fluorescence, 48 h, PK04 Diversity Set (AID 1166); details: RPMI8226 myeloma viability, higher = more signal;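 further: cells grown under basal conditions without added stimulus; test concentration not given here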
[6] = basal HepG2 mitochondrial membrane potential changes, profiling panel, cell-based, JC-1 fluorescence, 24 h, 100 nL compound (AID 1167); details: higher = more signal; further: test concentration not given here
[7] = basal 3T3-L1 adipocyte mitochondrial potential changes, profiling panel, cell-based, JC-1 fluorescence, 3T3-L1 adipocytes, 24 h, 100 nL compound (AID 1168); details: JC-1 mitochondrial fluorescence, higher = more signal, called active from +8 up or from −8 down; further: test concentration not given here
[8] = basal RPMI8226 mitochondrial membrane potential changes, profiling panel, cell-based, JC-1 fluorescence, 24 h, 100 nL compound (AID 1169); details: RPMI8226 myeloma, JC-1 mitochondrial potential fluorescence, higher = more signal; further: test concentration not given here
[9] = basal MM1S mitochondrial membrane potential changes, profiling panel, cell-based, JC-1 fluorescence, 24 h, 100 nL compound (AID 1170); details: higher = more signal; further: test concentration not given here
[10] = A549 lung cancer cell viability effects, profiling panel, resazurin fluorescence, 24 h, PK04 Diversity Set (AID 1171); details: higher = more signal, called active from +8 up or from −8 down; further: test concentration not given here
[11] = HepG2 liver cancer cell viability effects, profiling panel, resazurin fluorescence, 24 h, PK04 Diversity Set (AID 1172); details: higher = more signal; further: test concentration not given here
[12] = basal S. cerevisiae growth modulation, no modifier, primary screen, OD600, strain BY4716, 24 h, basal condition (AID 1173); details: OD600, 24 h, higher = more signal, called active from +8 up or from −8 down
[13] = MM1S myeloma cell viability, profiling panel, resazurin fluorescence, basal, 24 h, PK04 Diversity Set (AID 1174); details: higher = more signal, called active from +8 up or from −8 down;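 further: MM1S multiple myeloma cell line; test concentration not given here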
[14] = target: Dihydroorotate dehydrogenase (quinone), mitochondrial (Plasmodium falciparum (isolate 3D7)) (UniProt Q08210); experiment: PfDHODH enzyme inhibitors, primary screen, biochemical, C-terminal His tag, absorbance 600 nm (AID 1175); details: DCIP absorbance 600 nm, higher = more signal, called active from +8 up or from −8 down;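 further: recombinant parasite enzyme with a five histidine tag at its C terminus; test concentration not given here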
[15] = P. aeruginosa biofilm formation inhibitors, primary screen, strain PAO1, LB-PBS medium, absorbance 600 nm (AID 1176); further: test concentration not given here; details: P. aeruginosa PAO1 growth/biofilm, A600, 12 h; higher = more signal
[16] = S. cerevisiae RM11-1a growth modifiers, primary screen, strain RM11-1a, OD600, basal, 24 h (AID 1177); details: OD600, 24 h, higher = more signal, called active from +8 up or from −8 down;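 further: cultures grown under basal conditions with no added stressor; test concentration not given here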
[17] = E. coli acrAB mutant growth effects, primary screen, E. coli filamentation inducers, strain DRC39, OD650, 24 h (AID 1178); details: higher = more signal, called active from +8 up or from −8 down;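 further: growth measured as culture turbidity by optical density at 650 nm; test concentration not given here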
[18] = E. coli acrAB mutant growth effects, primary screen, E. coli filamentation inducers, strain DRC39, OD650, 48 h (AID 1179);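 further: screen aims at cell division blockers that make cells filament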; details: E. coli DRC39 delta-acrAB growth, higher = more signal, called active from +8 up or from −8 down
[19] = RPMI8226 myeloma cell viability, profiling panel, resazurin fluorescence, basal, 24 h, PK04 Diversity Set (AID 1180); details: higher = more signal;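 further: RPMI8826 multiple myeloma cell line at 5000 cells per well; test concentration not given here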
[20] = target: E3 ubiquitin-protein ligase XIAP (Homo sapiens) (UniProt P98170); experiment: XIAP binders, primary screen, biophysical, small-molecule microarray, fluorescence 635 nm (AID 1181); details: small-molecule microarray binding, higher = more signal;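 further: score merges 667 nm emission and signal to noise over triplicate slides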
E3 ubiquitin-protein ligase XIAP (Homo sapiens), sequence (P98170 whole entry, looked up): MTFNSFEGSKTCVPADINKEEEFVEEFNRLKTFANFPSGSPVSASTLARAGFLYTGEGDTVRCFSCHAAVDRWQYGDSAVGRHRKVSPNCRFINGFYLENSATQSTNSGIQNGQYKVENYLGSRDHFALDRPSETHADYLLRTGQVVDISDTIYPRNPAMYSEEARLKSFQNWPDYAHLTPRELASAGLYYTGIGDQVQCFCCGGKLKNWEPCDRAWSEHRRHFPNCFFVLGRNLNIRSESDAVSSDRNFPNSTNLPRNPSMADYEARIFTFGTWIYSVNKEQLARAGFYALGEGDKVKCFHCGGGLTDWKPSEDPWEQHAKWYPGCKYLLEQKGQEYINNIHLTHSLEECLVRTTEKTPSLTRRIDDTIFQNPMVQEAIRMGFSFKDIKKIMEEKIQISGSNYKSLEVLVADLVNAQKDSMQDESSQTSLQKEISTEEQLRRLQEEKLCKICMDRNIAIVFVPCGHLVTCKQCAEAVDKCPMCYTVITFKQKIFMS

Dihydroorotate dehydrogenase (quinone), mitochondrial (Plasmodium falciparum (isolate 3D7)), sequence (Q08210 whole entry, looked up): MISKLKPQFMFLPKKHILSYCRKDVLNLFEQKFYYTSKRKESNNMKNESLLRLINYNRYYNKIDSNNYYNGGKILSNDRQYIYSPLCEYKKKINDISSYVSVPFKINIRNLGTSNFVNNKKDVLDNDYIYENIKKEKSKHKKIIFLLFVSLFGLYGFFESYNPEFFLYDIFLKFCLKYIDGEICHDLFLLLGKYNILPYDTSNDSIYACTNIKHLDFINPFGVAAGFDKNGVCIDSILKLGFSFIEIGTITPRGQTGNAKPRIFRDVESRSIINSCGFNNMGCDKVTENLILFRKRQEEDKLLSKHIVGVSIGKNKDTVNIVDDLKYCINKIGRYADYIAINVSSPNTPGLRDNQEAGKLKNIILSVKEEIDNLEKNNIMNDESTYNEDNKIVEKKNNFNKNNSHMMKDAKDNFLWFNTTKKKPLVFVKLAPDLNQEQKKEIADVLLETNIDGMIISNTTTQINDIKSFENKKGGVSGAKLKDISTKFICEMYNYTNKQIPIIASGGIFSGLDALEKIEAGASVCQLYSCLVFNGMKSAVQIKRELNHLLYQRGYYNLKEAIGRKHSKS

Row | SMILES | z-score [1] | z-score [2] | z-score [3] | z-score [4] | z-score [5] | z-score [6] | z-score [7] | z-score [8] | z-score [9] | z-score [10] | z-score [11] | z-score [12] | z-score [13] | composite z-score [14] | z-score [15] | z-score [16] | z-score [17] | z-score [18] | z-score [19] | composite z-score [20]
1 | Cc1ccc([C@@H]2CC=C(C(=O)O)[C@H](c3ccccc3)N2S(=O)(=O)c2ccc(C)cc2)cc1 | -0.612 | 0.557 | -0.825 | -0.251 | -2.2 | -0.957 | 0.289 (inactive) | -0.373 | 0.511 | -0.997 (inactive) | -1.02 | -2.08 (inactive) | -1.26 (inactive) | -0.527 (inactive) | -0.405 (inactive) | 0.0193 (inactive) | -1.36 (inactive) | -1.3 (inactive) | -1.99 | -0.202
2 | CC1CC/C=C\[C@H]2OC34C=CCN(Cn5nnc6ccccc65)C(=O)[C@H]3N(C(C)CO)C(=O)[C@@H]4C2C(=O)O1 (stereo not given in full) | 0.151 | -0.14 | 0.203 | 0.835 | 0.182 | 0.236 | -0.087 (inactive) | 0.128 | -0.731 | 0.0113 (inactive) | 0.142 | -0.0496 (inactive) | 0.035 (inactive) | 0.853 (inactive) | -0.0837 (inactive) | 0.472 (inactive) | 0.756 (inactive) | 0.665 (inactive) | 0.0911 | 0.282
3 | COC(=O)[C@@]1(Cc2ccccc2N=[N+]=[N-])N=C(c2ccc(OCCCO)cc2)O[C@H]1c1ccccc1CN=[N+]=[N-] | -2.82 | 0.128 | -5.51 | -3.55 | -3.96 | -1.98 | 1.69 (inactive) | -0.822 | -2.91 | -3.26 (inactive) | -4.57 | 1.16 (inactive) | -8.21 (active) | 0.648 (inactive) | 0.383 (inactive) | 0.992 (inactive) | 0.23 (inactive) | 0.887 (inactive) | -7 | 0.264
4 | O=C/C=C/c1ccc(/C=C/c2ccccc2)cc1 | 1 | -0.111 | -0.167 | -3.21 | -4.46 | -0.228 | 1.26 (inactive) | -0.949 | -2.1 | 0.22 (inactive) | 0.555 | -16.4 (active) | 0.408 (inactive) | -1.43 (inactive) | 0.668 (inactive) | -1.01 (inactive) | 2.11 (inactive) | 1.56 (inactive) | -3.21 | -0.242
5 | COC(=O)C[C@H]1O[C@]2(C(=O)N(Cc3ccccc3)c3ccc(I)cc32)[C@@H](C)[C@@H]1[Si](C)(C)c1ccc(OC)cc1 | -0.344 | 1.02 | 0.638 | -0.077 | -1.22 | 2.66 | -1.07 (inactive) | -0.226 | 0.211 | -0.923 (inactive) | -0.583 | -2.01 (inactive) | -0.146 (inactive) | 0.94 (inactive) | -0.435 (inactive) | 0.765 (inactive) | -0.493 (inactive) | -0.598 (inactive) | -0.196 | -0.211
6 | COC(=O)c1ccc(C#CC(NP(=O)(c2ccccc2)c2ccccc2)c2ccccc2)cc1 (stereo not given) | -0.341 | -0.0724 | 0.428 | -3.15 | -3.5 | -0.798 | -0.174 (inactive) | -0.352 | -1.3 | -0.491 (inactive) | -0.0848 | 0.441 (inactive) | 0.693 (inactive) | -3.37 (inactive) | 0.231 (inactive) | 0.919 (inactive) | 0.37 (inactive) | 0.369 (inactive) | 1.26 | 0.063
7 | COCCOC(=O)N1C(=O)[C@@]2(c3cc(C#CC4=CCCCC4)ccc31)[C@H](C(=O)NC[C@H](O)c1ccccc1)[C@H]1C(=O)O[C@H](c3ccccc3)[C@H](c3ccccc3)N1[C@@H]2c1ccc(OCCO)cc1 | -0.602 | -0.39 | -0.199 | -1.89 | -1.63 | -1.92 | 0.449 (inactive) | -0.704 | -1.65 | -0.355 (inactive) | 0.604 | 1.61 (inactive) | -1.68 (inactive) | -0.773 (inactive) | 2.83 (inactive) | 2.7 (inactive) | -0.276 (inactive) | 0.0077 (inactive) | -1.44 | -0.26
8 | CCOC(=O)C[C@H]1[C@H](OC(=O)c2cc3ccccc3oc2=O)[C@@H](NC(=O)C2CCCCC2)c2cc(OCCCO)ccc2N1C(=O)c1ccc2ccccc2n1 | -0.133 | 0.536 | 0.312 | 0.0733 | -0.253 | 0.0115 | -0.734 (inactive) | 0.322 | -0.166 | 0.164 (inactive) | -0.35 | 1 (inactive) | 0.201 (inactive) | 0.884 (inactive) | -0.0339 (inactive) | 1.58 (inactive) | 0.205 (inactive) | 0.0214 (inactive) | 0.15 | -0.22
9 | O=C1O[C@@H](c2ccccc2)[C@@H](c2ccccc2)N2[C@@H](c3ccc(OCCO)cc3)[C@]3(C(=O)Nc4ccc(C#CCCO)cc43)[C@@H](C(=O)N3CCN(c4ncccn4)CC3)[C@H]12 | 0.848 | 0.38 | -0.17 | 0.0057 | 0.442 | 0.0349 | 1.88 (inactive) | -0.623 | 0.173 | 0.293 (inactive) | 1.26 | 1.35 (inactive) | 0.833 (inactive) | -1.58 (inactive) | 1.55 (inactive) | 2.04 (inactive) | 1.05 (inactive) | 0.17 (inactive) | 2.17 | 0.19
